# Screening results (PubChem BioAssay)
# A selection: hits, their analogues and other compounds. The true share with any hit is near 32%.
# CYP2C9 activ – increases human cytochrome P450 2C9 activity; P11712; recombinant CYP2C9, luciferin-H conversion, luminescence; stronger effect = higher value; factor 1 = untreated enzyme, 0 = blocked; actives 1.4% (n = 96,000); activation factor at 5 µM;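 active = activation factor of 2 or more for CYP2C9 at a 5 µM dose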;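 also: 0 = sulfaphenazole-blocked wells and 1 = vehicle-only wells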
# Target sequence (P11712 whole entry, looked up): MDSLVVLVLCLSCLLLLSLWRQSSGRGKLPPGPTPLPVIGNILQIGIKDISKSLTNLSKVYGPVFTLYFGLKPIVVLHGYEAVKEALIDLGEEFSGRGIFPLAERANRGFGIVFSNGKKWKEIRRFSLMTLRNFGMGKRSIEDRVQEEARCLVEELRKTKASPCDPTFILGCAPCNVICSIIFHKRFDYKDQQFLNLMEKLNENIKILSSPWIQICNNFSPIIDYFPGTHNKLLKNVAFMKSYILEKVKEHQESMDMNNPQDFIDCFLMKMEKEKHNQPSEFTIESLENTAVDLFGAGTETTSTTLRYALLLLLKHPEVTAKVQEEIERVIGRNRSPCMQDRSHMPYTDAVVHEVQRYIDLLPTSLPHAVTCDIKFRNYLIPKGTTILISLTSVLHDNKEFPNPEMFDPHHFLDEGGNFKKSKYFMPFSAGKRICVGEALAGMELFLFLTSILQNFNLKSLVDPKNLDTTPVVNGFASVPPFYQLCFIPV
# CYP2C9 inh – blocks human cytochrome P450 2C9; P11712; CYP2C9 Supersomes, luciferin-H conversion, luminescence; inhibition, % at 5 µM; actives 20% (n = 96,000); AID 777;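 active = blocking of liver enzyme CYP2C9 beyond about 50% at 5 µM, limit read from the data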
# CYP2C19 inhib – inhibitors of human CYP2C19; CYP2C19 Supersomes, luciferin-H EGE luminescence, 30 min; inhibition, % at 5 µM; actives 21% (n = 96,000);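 active = CYP2C19 inhibition above a set limit at 5 µM in the primary screen, cut at about 50% in these data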;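 also: plate controls were negative control wells for no effect and 2.5 mM tranylcypromine positive control for full effect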
# CYP2C19 act – activators of human cytochrome P450 2C19; P33261; 96,000 tested, under 10 active; activation factor at 5 µM; recombinant CYP2C19, luciferin-H EGE luminescence; stronger effect = higher value; 0 = fully inhibited enzyme, 1 = untreated enzyme;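 active = activation factor of at least 2 at 5 µM in the primary screen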;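 also: 0 = wells with 2.5 mM tranylcypromine and 1 = vehicle-only wells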
# PostGolgi ctrl – growth of the yeast control strain, post-Golgi counter-screen | efflux-deficient yeast background strain, growth absorbance A615, 16 h | actives 5% (n = 98,000) | inhibition, % at 10 µM
# PostGolgi yeast – growth inhibition of a yeast mutant, post-Golgi transport screen. post-Golgi transport phenotypic cell assay. inhibition, % at 10 µM. actives 0.9% (n = 98,000). AID 739;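 also: yeast cells grown in 1536-well plates; yeast grown about 18 h at 30C before absorbance read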
# Numbers without * were called inactive; · = no result shown. Rule as the data show it, unless noted: active = inhibition above about 30%; inactive = the rest.
SMILES,CYP2C9 activ,CYP2C9 inh,CYP2C19 inhib,CYP2C19 act,PostGolgi ctrl,PostGolgi yeast
Cc1cccc(NC(=O)CSc2nnc(-c3ccncc3)n2C)c1,0.5,52.1*,79.9*,0.2,-2.8,0.0
Cc1cccc(C)c1OCCCCCNCCO,1,4.3,17.9,0.8,17.8,21.9
CN(CCCC(=O)Nc1ccncc1)S(=O)(=O)c1ccc(Cl)cc1,0,98.7*,98.2*,0,19.3,3.8
CCOC(=S)NC(=O)c1sc2ccccc2c1Cl,0.1,90.5*,3.5,1,-0.5,-7.7
Cc1ccc(NC(=O)c2ccc3c(c2)OCCO3)cc1,0.9,13.8,7.2,0.9,1.7,-2.4
COc1ccc(S(=O)(=O)CCC(=O)N2c3ccccc3CC2C)cc1 (stereo not drawn),2*,-96.1,38.0,0.6,4.7,3.9
Cc1nc(SCc2ccccc2C)n[nH]1,0.8,17.1,49.4,0.5,-3.1,10.0
Cc1ccc(C2CN=NC23CCc2ccccc2C3=O)cc1 (stereo not drawn),0.7,26.3,74.8*,0.3,14.8,-6.4
Cc1ccnc(NC(=O)CCC(=O)N(CC(=O)NCC2CCCO2)Cc2ccc(F)cc2)c1 (stereo not drawn),1,-3.3,-6.5,1.1,0.8,8.1
Cc1nn(CC#N)c(=O)n1-c1ccccc1F,1.1,-6.7,-1.2,1,3.4,-8.2
CCn1c(=NC(=O)CN2C(=O)CCC2=O)sc2c(C)cc(C)cc21,1.8,-75.9,16.7,0.8,9.1,-3.8
CCCCn1c(SCC(=O)OC)nc2c1c(=O)n(C)c(=O)n2C,1,1.0,-2.1,1,7.2,-2.2
CCOC(=O)c1cc(-c2ccc(C)cc2)n(CCC(=O)NC(C)CC)c1C (stereo not drawn),0.5,48.1,64.1*,0.4,6.1,-4.5
CC(C)OC(=O)c1nnn(-c2nonc2N)c1CN1CCCCCC1,0.9,14.8,5.1,0.9,-4.0,-9.8
COC(=O)c1[nH]c2ccc(C)cc2c1NS(=O)(=O)c1ccc(F)cc1,0.6,35.9,76.8*,0.2,-1.9,13.7
O=C(OCC(=O)c1ccccc1Br)c1ccccn1,1,-4.7,0.0,1,5.9,6.2
CCOc1ccc(N(CC(=O)NCc2ccco2)S(C)(=O)=O)cc1,0.8,20.0,3.8,1,19.9,12.1
O=[N+]([O-])c1c(NCCCO)cc(Sc2nc3ccccc3s2)c2nonc12,0.9,7.9,24.2,0.8,-1.2,-0.5
CC(C)CC1CC(=O)OC1(C)C(=O)CSc1nc2ccccc2s1 (stereo not drawn),0.7,26.0,22.5,0.8,29.9,-4.5
COc1ccc(S(=O)(=O)NCCSCc2ccccc2C)cc1Br,2*,-98.1,80.8*,0.2,35.9*,-0.6
CC(C)(C)NC(=O)CN(C(=O)CS(=O)CC(=O)Nc1ccc(F)cc1)c1ccc(Cl)cc1 (stereo not drawn),0.5,45.4,1.8,1,-6.5,4.7
CCOc1ccc(-c2onc(C(F)(F)F)c2-c2cscn2)c(O)c1,1.8,-77.8,26.2,0.7,3.4,-6.8
CCN(CC)S(=O)(=O)c1cccc(S(=O)(=O)c2cccc(S(=O)(=O)N(CC)CC)c2)c1,0.3,70.5*,91.3*,0.1,·,·
Cc1ccc(S(=O)(=O)N2CCN(C(=O)N3CCOCC3)C2C(C)C)cc1 (stereo not drawn),1,3.4,2.1,1,35.5*,4.3
O=C(Cn1cccc1)N1CCN(c2ccc(F)cc2)CC1,0.9,11.7,73.2*,0.3,4.9,-9.2
SMILES,CYP2C9 activ,CYP2C9 inh,CYP2C19 inhib,CYP2C19 act,PostGolgi ctrl,PostGolgi yeast
C=CCSC1=N/C(=C\c2ccc(C)o2)C(=O)S1,0.5,49.9,82.0*,0.2,-3.8,-1.7
CCOc1ccccc1OCCOc1ccccc1CC,1,1.8,30.4,0.7,16.7,-13.9
COc1ccc2c(c1)c(C(=O)CN1CCN(C(=O)c3ccco3)CC1)c(C)n2C,1,3.0,57.1*,0.4,1.3,-4.0
O=S(=O)(/C=C/c1ccccc1)n1cnc2ccccc21,0.8,17.5,46.1,0.5,2.1,-5.3
CCn1c2ccccc2c2cc(NC(=O)C(C)Oc3ccccc3)ccc21 (stereo not drawn),0.6,39.3,60.9*,0.4,10.3,8.8
Cc1cc(C)c(C#N)c(Oc2ccccc2)n1,0.9,11.2,25.7,0.7,-4.7,-2.0
Cc1[nH]n(C(C)(C)C)c(=O)c1Sc1ccccc1,0.8,22.4,17.7,0.8,-4.8,15.7
Cc1ccc(S(=O)(=O)N2CCN(C3CC(=O)N(CCc4ccccc4)C3=O)CC2)cc1C (stereo not drawn),1.5,-46.5,50.4*,0.5,22.4,-0.2
COCCN1C(=O)C(=O)/C(=C(/O)c2cccc(S(=O)(=O)N(C)C)c2)C12C(=O)N(C)c1ccccc12 (stereo not drawn),0.2,83.5*,-15.9,1.2,-0.3,-1.7
COc1ccc(C(=O)N/C(=C\c2cccc3ccccc23)C(=O)NCCc2c[nH]c3ccccc23)cc1OC,0.3,65.1*,50.2*,0.5,-2.6,-5.5
Nn1cc(-c2ccccc2)nc1SCC(=O)N1CCN(S(=O)(=O)c2ccccc2)CC1,0.9,6.8,40.7,0.6,3.5,6.2
O=c1cc(CO)occ1OCc1cccc(F)c1,1.2,-19.6,26.2,0.7,33.3*,10.9
C=CCSc1nc2sc(-c3ccccc3)cc2c(=O)n1N,0.5,50.5*,29.3,0.7,3.1,3.0
O=c1[nH]c2cccnc2n1Cc1ccccc1,0.1,93.8*,50.9*,0.5,7.9,-7.3
CCNc1oc(COc2ccccc2F)nc1C#N,0.6,38.7,96.1*,0,15.5,5.9
Cc1ccc(OC(C)C(=O)Nc2ccc(S(=O)(=O)Nc3cc(C)on3)cc2)cc1 (stereo not drawn),0.9,11.2,2.4,1,33.0*,2.2
Cc1ccc(NC2=CC(=O)OC(C)C2)cc1 (stereo not drawn),1.1,-8.8,-8.0,1.1,5.8,-4.6
CCCn1c(SCC(N)=O)nc2c(c1=O)C1(CCCC1)Cc1ccccc1-2,1,4.9,-3.4,1,44.2*,3.4
CC(c1ccccc1)C1CC(=O)N(CC(=O)O)C1=O (stereo not drawn),0.9,6.4,-0.7,1,2.1,0.3
CCOC(=O)c1nnn(-c2nonc2N)c1COc1c(C=O)cccc1OC,0.3,71.3*,14.4,0.9,19.2,11.5
